This note sets out measurements from PubChem BioAssay (NCATS).

Structures are written as SMILES. Results filed as inconclusive are left out. Activity calls are given as the source filed them. Unless noted, calls follow the shape of the dose curve; as a rule, active = well fitted curve in the direction sought with a large enough effect; inconclusive = small, poorly fitted or top-dose-only effect, or another doubt; inactive = no such curve, though single readings can be large; an effect the other way counts as inactive or inconclusive.

The nature of test [1]: AP1 Signaling Pathway (AID 357; active = well fitted curve in either direction with a large enough effect, not every such curve was filed as active;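 also: ME-180 reporter cells stimulated with EGF at its EC50 level; % is scaled to controls: 0 for no effect and ±100 for the full control effect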). The procedure, abridged:
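Titration-series screen for positive or negative modulators of EC50 EGF-induced signaling in ME-180 cells carrying an AP-1-driven beta-lactamase reporter. After 5 hours at 37 degrees Celsius, CCF4 460nm/530nm emission ratio gave %Activity; AC50 values derived.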

Test [2] addresses Cytochrome P450 1A2 (Homo sapiens) (UniProt P05177). As to the kind of experiment: p450-cyp1a2 (AID 410; calls by dose curve; also: potency is read from the fitted curve at half-maximal effect;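 as to activity change, negative = inhibition: -100% = full effect of reference inhibitor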). The procedure, abridged: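 Human CYP1A2 (20nM) demethylated Luciferin-ME at its Km (100uM) in 100mM KPO4. After 10 min compound preincubation, NADPH regeneration ran the reaction 60 min at room temperature. Luciferin was read by luminescence, normalized to 57 uM furafylline.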

Test [3] can be described thus: NFAT Signaling Pathway (AID 444; active = well fitted curve in either direction with a large enough effect, not every such curve was filed as active;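 also: carbachol stimulus at about its EC50 of 1 µM final; % is scaled to controls: 0 for no effect and ±100 for the full control effect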). The note with it: Jurkat NFAT-bla M1, carbachol, beta-lactamase ratio, 5 h; at 17.2 µM (top of the series) unless noted. The procedure, abridged:
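Jurkat cells with NFAT-driven β-lactamase reporter and co-expressed M1 receptor, stimulated with carbachol (final 1 uM, ~EC50), compound titration, 5 h at 37 °C. CCF4 loaded 1 h at RT; 460/530 nm ratio gave %activity and AC50.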

Test [4] can be described thus: Stat Signaling Pathway (AID 446; active = well fitted curve in either direction with a large enough effect, not every such curve was filed as active;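 also: ME-180 cervical cancer cells given 40 pM IL-6 alongside compound; SIE-controlled beta-lactamase reporter measured as 460/530 nm FRET emission ratio; % is scaled to controls: 0 for no effect and ±100 for the full control effect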). The essentials:
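ME-180 SIE-bla cells; overnight plating; cpd + IL-6 40 pM, 5 h, 37 C; LiveBLAzer 2.5 h RT; 460/530 nm emission ratio. Normalized to 300 pM IL-6 and 125 nM JAK inhibitor controls.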

The target of test [5] is Glucocorticoid receptor (Homo sapiens) (UniProt P04150). As to the kind of experiment: GR-GFP Redistribution (AID 450;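 active = compounds whose dose series gives a full or clear partial fitted curve of increased nuclear translocation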; also: potency is read from the fitted curve at half-maximal effect). The note with it: U2OS GR-GFP nuclear translocation, laser cytometry, 2 h.
Chain of Glucocorticoid receptor (Homo sapiens) (P04150 whole entry, looked up, the tested form may be a part): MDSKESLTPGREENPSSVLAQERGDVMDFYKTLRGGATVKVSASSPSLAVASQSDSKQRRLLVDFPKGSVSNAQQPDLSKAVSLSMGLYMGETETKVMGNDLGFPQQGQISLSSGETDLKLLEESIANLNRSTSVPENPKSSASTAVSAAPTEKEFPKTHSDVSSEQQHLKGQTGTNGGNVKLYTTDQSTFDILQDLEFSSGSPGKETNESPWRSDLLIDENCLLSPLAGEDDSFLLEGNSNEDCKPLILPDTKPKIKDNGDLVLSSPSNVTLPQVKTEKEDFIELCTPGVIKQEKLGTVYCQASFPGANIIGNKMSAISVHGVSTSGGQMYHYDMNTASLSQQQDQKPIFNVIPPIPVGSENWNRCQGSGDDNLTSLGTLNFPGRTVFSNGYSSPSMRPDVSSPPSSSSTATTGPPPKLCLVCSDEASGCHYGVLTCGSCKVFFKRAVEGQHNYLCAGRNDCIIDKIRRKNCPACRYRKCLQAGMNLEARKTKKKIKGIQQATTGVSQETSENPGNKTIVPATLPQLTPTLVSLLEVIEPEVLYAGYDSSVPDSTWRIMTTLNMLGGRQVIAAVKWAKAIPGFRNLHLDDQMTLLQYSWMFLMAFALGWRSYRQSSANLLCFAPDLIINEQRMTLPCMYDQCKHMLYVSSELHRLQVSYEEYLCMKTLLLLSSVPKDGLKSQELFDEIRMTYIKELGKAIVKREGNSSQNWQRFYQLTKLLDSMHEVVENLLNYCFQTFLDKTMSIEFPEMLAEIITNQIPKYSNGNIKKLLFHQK
Test [6] has the same target. As to the kind of experiment: GR-EFC Redistribution (AID 451; calls by dose curve; also: potency is read from the fitted curve at half-maximal effect). The note with it: CHO-K1 GR-EFC translocation, beta-gal luminescence, 2 h. The procedure, abridged: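 CHO-K1 cells expressing nuclear EA and GR-ED fragments of b-gal; compounds titrated up to 46 uM final, 2 h at 37 C. GR nuclear translocation read as complemented b-gal luminescence after 1 h RT detection.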

Test [7] has as its target Mitogen-activated protein kinase 10 (Mus musculus) (UniProt Q61831). As to the kind of experiment: JNK3 AlphaScreen Assay (AID 530; active = well fitted curve in either direction with a large enough effect, not every such curve was filed as active;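 also: kinase came from lysate of stimulated human HepG2 cells; signal reports phosphorylation of biotinylated GST-cJun 1-79 at Ser73 with 10 µM ATP; % is scaled to controls: 0 for no effect and ±100 for the full control effect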). The procedure, abridged:
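qHTS format: compounds tested as titrations against IL-1beta/TNF-alpha-activated HepG2 lysate JNK3 with biotin-GST-cJun substrate and 10 uM ATP at room temperature. Loss of anti-phospho-cJun AlphaScreen signal indicates inhibition.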

For test [8], the target named is 3',5'-cyclic-AMP phosphodiesterase 4B (Homo sapiens) (UniProt Q07343). As to the kind of experiment: qHTS Assay for Inhibitors of PDE-IV (AID 607; active = well fitted activation curve with a large enough effect in the main read-out, with a control signal flat, not every such curve was filed as active; also: % of control where 0% means no effect). The essentials: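 ACTOne HEK293 cells carry a modified cAMP-gated CNG channel and express endogenous PDE4; plated 1000 cells/well, compounds up to 22.9 uM final. Membrane-potential dye fluorescence (ex 535/em 590) was read; parental cells received 10 uM forskolin + 100 uM RO 20-1724.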
Chain of 3',5'-cyclic-AMP phosphodiesterase 4B (Homo sapiens) (Q07343 whole entry, looked up): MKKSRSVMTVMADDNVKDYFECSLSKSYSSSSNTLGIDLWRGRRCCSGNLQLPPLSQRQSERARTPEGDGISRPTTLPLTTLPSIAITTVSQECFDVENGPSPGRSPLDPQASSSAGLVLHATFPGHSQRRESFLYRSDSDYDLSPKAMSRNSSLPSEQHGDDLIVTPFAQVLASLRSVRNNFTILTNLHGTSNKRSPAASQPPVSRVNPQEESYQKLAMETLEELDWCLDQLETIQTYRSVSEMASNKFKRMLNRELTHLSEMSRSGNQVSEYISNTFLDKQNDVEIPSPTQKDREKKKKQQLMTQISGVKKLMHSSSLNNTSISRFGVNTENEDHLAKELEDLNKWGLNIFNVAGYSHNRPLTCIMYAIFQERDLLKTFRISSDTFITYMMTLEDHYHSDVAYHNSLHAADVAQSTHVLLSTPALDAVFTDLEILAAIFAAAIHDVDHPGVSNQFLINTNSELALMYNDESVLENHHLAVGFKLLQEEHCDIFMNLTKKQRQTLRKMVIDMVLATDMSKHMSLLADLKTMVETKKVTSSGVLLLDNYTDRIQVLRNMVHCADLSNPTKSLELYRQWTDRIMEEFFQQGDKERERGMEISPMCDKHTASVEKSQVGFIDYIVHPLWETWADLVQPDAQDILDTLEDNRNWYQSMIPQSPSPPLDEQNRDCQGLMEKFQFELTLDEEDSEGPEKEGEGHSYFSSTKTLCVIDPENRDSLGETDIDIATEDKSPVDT
Background: Quantitative high-throughput screening tests each substance at several concentrations.

Test [9] can be described thus: qHTS Assay for Lipid Storage Modulators (AID 1519; calls by dose curve). The settings on record: Drosophila S3 cells, BODIPY lipid droplet/cell ratio, laser cytometry, cells loaded with oleic acid; for activity change, negative = inhibition: at 25.7 µM (top of the series). The essentials:
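Cells seeded at 5,000 per well were treated with compounds over a concentration series and loaded with oleic acid (400 uM, as added). Lipid droplet fluorescence (488 nm excitation, 500-530 nm channel) was read by laser-scanning cytometry and normalized to 20 uM Triacsin C.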

Test [10] deals with Ubiquitin carboxyl-terminal hydrolase 1 (Homo sapiens) (UniProt O94782). As to the kind of experiment: Inhibitors of USP1/UAF1: Pilot qHTS (AID 504865).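 Also: rhodamine fluorescence freed from ubiquitin-rhodamine substrate followed over time; top concentration of the series differs between compounds; % is scaled to controls: 0 for no effect and ±100 for the full control effect; nearly all actives have a fitted effect of over 35% in size.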 The procedure, abridged: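 Enzyme-free wells gave the negative control, while test wells held 1nM USP1/UAF1 preincubated with compound for 15 min at room temperature. Ub-Rho at 150nM final started the reaction, and fluorescence at 480/540 nm was recorded kinetically.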
Chain of Ubiquitin carboxyl-terminal hydrolase 1 (Homo sapiens) (O94782 whole entry, looked up): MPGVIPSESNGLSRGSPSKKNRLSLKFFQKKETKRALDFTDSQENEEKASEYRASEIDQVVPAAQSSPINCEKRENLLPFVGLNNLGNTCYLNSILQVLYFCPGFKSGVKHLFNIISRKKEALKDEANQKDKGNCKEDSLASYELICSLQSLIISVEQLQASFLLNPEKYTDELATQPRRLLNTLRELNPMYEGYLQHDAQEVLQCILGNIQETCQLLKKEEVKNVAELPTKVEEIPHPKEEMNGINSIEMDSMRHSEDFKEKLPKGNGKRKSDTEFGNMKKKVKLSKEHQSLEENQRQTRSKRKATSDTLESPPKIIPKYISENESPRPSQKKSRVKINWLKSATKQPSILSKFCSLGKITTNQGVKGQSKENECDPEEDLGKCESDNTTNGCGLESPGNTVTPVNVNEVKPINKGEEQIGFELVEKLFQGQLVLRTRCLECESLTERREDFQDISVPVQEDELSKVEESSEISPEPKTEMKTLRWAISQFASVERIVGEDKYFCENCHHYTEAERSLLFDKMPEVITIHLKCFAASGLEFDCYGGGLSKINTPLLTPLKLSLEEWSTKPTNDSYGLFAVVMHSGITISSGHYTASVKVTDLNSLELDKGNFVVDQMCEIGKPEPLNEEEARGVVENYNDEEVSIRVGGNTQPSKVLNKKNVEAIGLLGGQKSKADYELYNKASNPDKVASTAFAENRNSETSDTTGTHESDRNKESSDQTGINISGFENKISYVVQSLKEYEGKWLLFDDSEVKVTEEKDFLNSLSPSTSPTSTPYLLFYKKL

Test [11] has as its target Luciferin 4-monooxygenase (Photinus pyralis) (UniProt P08659). As to the kind of experiment: Biochemical firefly luciferase enzyme assay for NPC (AID 624030).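 Also: purified P. pyralis luciferase at 10 nM with luciferin and ATP substrate; 0% = DMSO and -100% = full luciferase inhibition by PTC124 control; nearly all actives have a fitted effect of over 70% in size.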 The essentials:
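Purified P. pyralis luciferase at 10 nM in 50 mM Tris Acetate (final), luminescence read within 5 minutes of enzyme addition to compounds. Activity normalised to PTC124 versus DMSO; concentration-response curves classed by r2, magnitude and activity.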

The nature of test [12]: qHTS profiling for inhibitors of Plasmodium falciparum proliferation (AID 504749).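 Also: 0% = DMSO vehicle and full inhibition = artemisinin control; nearly all actives have a fitted effect of over 60% in size.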 The note with it: P. falciparum in erythrocytes, SYBR Green DNA, 72 h, at 12.8 µM (top of the series). The essentials: (§1)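 Readout was DNA-dye fluorescence from lysed cultures, ex 485/em 535 nm. Parasitized red cells had grown 72 h with compound; data scaled between 0.29 uM artemisinin and DMSO wells and corrected using vehicle-only plates.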

A further test relates to C2A. The description is as above. The note with it: P. falciparum in erythrocytes, SYBR Green DNA, 72 h; series mostly up to 12.8 µM. The procedure, abridged:
as §1

In a further test the test system is CP191. The test is described as above. The settings on record: P. falciparum in erythrocytes, SYBR Green DNA, 72 h; series mostly up to 12.8 µM. The procedure, abridged:
as §1

Another test concerns CP256. Described as above. The settings on record: P. falciparum in erythrocytes, SYBR Green DNA, 72 h; series mostly up to 12.8 µM. The procedure, abridged:
as §1

The test system of a further test is CP262. The test is described as above. The settings on record: P. falciparum in erythrocytes, SYBR Green DNA, 72 h; series mostly up to 12.8 µM. The essentials: as §1
Another test deals with CP268. The description is as above. The settings on record: P. falciparum in erythrocytes, SYBR Green DNA, 72 h; series mostly up to 12.8 µM. The procedure, abridged:
as §1

Another test relates to JCK. The test is described as above. The note with it: P. falciparum in erythrocytes, SYBR Green DNA, 72 h; series mostly up to 12.8 µM. The essentials:
as §1

The next test has as its system SC27B. Described as above. The settings on record: P. falciparum in erythrocytes, SYBR Green DNA, 72 h; series mostly up to 12.8 µM. The essentials: as §1
The nature of test [13]: S16 Schwann cell viability assay (CellTiter-Glo assay) (AID 624031).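 Also: plate controls were DMSO-treated cells for no effect and cell-free wells for full effect; nearly all actives have a fitted effect of over 70% in size.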 The essentials: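 Native S16 rat Schwann cells, 500-750 cells/well in DMEM with 10% FBS, dosed with compound after overnight culture and incubated 24h at 37 degree Celsius/5% CO2. Viability by CellTiter-Glo luminescence; % activity normalized to no-cell wells and DMSO-treated cells.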
A general note: ATP-based viability assays read luminescence as a measure of living cells.

The mark [14] stands for this setting: measured here: cell count channel max response.
Setting [15] is: measured here: lipid channel max response.

Chain of Luciferin 4-monooxygenase (Photinus pyralis) (P08659 whole entry, looked up): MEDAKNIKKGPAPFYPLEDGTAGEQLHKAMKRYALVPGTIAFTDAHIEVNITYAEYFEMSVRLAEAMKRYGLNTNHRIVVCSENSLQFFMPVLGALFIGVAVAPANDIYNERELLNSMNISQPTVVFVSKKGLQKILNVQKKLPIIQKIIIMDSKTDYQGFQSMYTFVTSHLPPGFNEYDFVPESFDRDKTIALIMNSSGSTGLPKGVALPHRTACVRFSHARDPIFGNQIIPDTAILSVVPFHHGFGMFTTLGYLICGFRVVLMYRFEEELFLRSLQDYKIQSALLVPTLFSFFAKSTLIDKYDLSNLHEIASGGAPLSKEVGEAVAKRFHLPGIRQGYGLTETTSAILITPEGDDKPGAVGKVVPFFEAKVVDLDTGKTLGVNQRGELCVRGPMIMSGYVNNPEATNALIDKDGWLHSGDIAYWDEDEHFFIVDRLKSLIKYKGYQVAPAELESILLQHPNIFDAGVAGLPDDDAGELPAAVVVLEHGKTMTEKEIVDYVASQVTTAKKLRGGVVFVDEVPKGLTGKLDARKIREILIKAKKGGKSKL
Chain of Cytochrome P450 1A2 (Homo sapiens) (P05177 whole entry, looked up): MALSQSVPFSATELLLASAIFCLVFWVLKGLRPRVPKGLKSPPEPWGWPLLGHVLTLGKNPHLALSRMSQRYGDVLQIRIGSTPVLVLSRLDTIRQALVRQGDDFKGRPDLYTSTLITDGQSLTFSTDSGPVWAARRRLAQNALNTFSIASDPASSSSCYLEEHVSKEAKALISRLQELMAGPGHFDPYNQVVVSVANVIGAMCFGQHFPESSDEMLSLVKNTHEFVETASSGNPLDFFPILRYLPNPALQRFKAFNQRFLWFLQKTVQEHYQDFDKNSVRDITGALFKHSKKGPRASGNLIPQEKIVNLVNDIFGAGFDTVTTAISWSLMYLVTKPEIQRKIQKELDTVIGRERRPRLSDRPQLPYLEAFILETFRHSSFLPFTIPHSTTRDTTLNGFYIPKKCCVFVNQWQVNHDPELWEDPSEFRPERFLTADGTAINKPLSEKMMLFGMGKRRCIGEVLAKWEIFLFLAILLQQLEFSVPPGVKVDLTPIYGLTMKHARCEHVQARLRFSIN

`C[C@H]1[C@@H](O)[C@@H](C)\C=C/C=C\C=C/C=C\C=C/C=C\C=C/[C@@H](O[C@H]2O[C@@H](C)[C@@H](O)[C@@H](N)[C@@H]2O)C[C@@H]2O[C@](O)(C[C@@H](O)C[C@@H](O)[C@@H](O)CC[C@@H](O)C[C@@H](O)CC(=O)O[C@H]1C)C[C@@H](O)[C@H]2C(=O)O` (stereo in doubt): the molecule was classed as inactive in [1], in test [4] and in test [8]. In addition, the Potency result in test [2], in test [7] and in test [10] was “inactive” each time. Besides, the activity change, negative = inhibition in [3] was -11.5% (inactive); in test [9], 3.52% (inactive). In addition, the Potency in test [5] and in test [6] was > 20.6 µM (inactive) throughout. For the same molecule, the max response in test [9] (setting [14]) was found to be 0.724%; in test [9] (setting [15]) it was 3.85%.

With `CN1CC[C@@]23c4ccccc4N[C@H]1[C@]21CCN(C)[C@@H]3Nc2ccccc21`, the call in test [1], in test [4] and in [8] was inactive. The Potency result in [2], in test [7] and in test [10] was “inactive” each time. The activity change, negative = inhibition in [3] was -9.09% (inactive); in test [9] it was -2.36% (inactive). In test [6], the Potency was > 20.6 µM (inactive). Moreover, the results for the max response in test [9] (setting [14]) and in [9] (setting [15]) were -9.01% and -11.8%, respectively.

For the molecule `C[C@H](C(=O)O)c1cccc(Oc2ccccc2)c1`, the result in test [1] was inactive. In addition, the Potency result (in [2]; in test [7]; in test [10]; in test [11]; in the test with C2A; in the test on CP191) was “inactive” in each case. The Potency entry in the test with CP256, in the test on CP262, with CP268, in the test with JCK and in the test with SC27B was “inactive” each time. For the same molecule, the activity change, negative = inhibition in test [3] is 4.26% (inactive); in test [9], 0.849% (inactive). The figures for the max response in [9] (setting [14]) and in test [9] (setting [15]) were 0.75% and -2.59%, respectively. For the same molecule, the activity, negative = inhibition is 2.84% (inactive) in test [12] (parasite line A) and 14.9% (inactive) in [12] (parasite line B).

As to `CC[C@H](Cc1c(I)cc(I)c(N)c1I)C(=O)O`, the molecule was called inactive in test [1], in [4] and in test [13]. Also, the Potency was 12.6 µM (active) in test [2], > 20.6 µM (inactive) in test [5] and > 20.6 µM (inactive) in test [6]. In addition, the Potency entry (in [7]; in test [10]; in test [11]; in the test on C2A; in the test with CP191; in the test with CP256) was “inactive” throughout. In addition, the Potency entry in the test with CP262, with CP268, in the test on JCK and with SC27B was “inactive” throughout. In addition, in test [9], the activity change, negative = inhibition was 0.772% (inactive). Besides, the max response in test [9] (setting [14]) was -5.23%; in [9] (setting [15]) it was -5.12%. For the same molecule, the activity, negative = inhibition is 7.39% (inactive) in [12] (parasite line A) and 11.4% (inactive) in [12] (parasite line B).

Consider `NS(=O)(=O)c1cc2c(cc1Cl)N[C@@H](CC1CCCC1)NS2(=O)=O`, for which the call in test [1], in [8] and in test [13] was inactive. Also, the Potency entry (in [2]; in test [7]; in test [10]; in test [11]; with C2A; with CP191) was “inactive” each time. The Potency result in the test with CP256, in the test with CP262, in the test with CP268, in the test with JCK and in the test on SC27B was “inactive” each time. The activity change, negative = inhibition was -6.75% (inactive) in test [3] and -0.977% (inactive) in [9]. Further, the Potency in test [6] was > 20.6 µM (inactive). For the same molecule, the max response came to 1.17% in test [9] (setting [14]) and 1.04% in test [9] (setting [15]). Also, the activity, negative = inhibition is -0.239% (inactive) in [12] (parasite line A) and 5.35% (inactive) in test [12] (parasite line B).
